Calls of active or inactive are those of the source. Rule as the data show it, unless noted: active = response above about 15%; inactive = the rest.
Columns and labels:
[1] = inhibitors of CD8+ T cell-vesicle binding, pilot screen, LFA-1/ICAM-1 modulator project, MLPCN validation set, flow cytometry (AID 2523;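 active = response below a set limit, under 55% cells CD8-positive and vesicle-bound, and CD8 cells' 90th-percentile brightness under 279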;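 as to vesicle binding response: mean PE anti-B7-1 fluorescence of CD8+ cells relative to row control; 100% = QL9-loaded vesicles with DMSO vehicle in the same plate row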); conditions: 2C mouse CD8+ T cells, at 7 µM, stronger effect = lower value; double positive events: measured here: CD8+/vesicle+ event percentage
[2] = target: Integrin beta-1 (Homo sapiens) + Integrin alpha-4 (Homo sapiens) (UniProt P13612+P05556); test: inhibition of HUTS-21 binding to VLA-4, pilot screen, VLA-4 allosteric modulator project, U937 cells, HUTS-21 mAb, flow cytometry, validation set (AID 2674;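 active = inhibition above 50%, about 3 SD of the validation set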;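 also: antibody binding induced by the VLA-4 ligand LDV present at three times its Kd; 0% = LDV ligand with antibody and no compound and 100% = antibody without LDV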); conditions: HUTS-21 LIBS mAb binding, at 6.7 µM, stronger effect = higher value, binding induced by LDV ligand
Chain of Integrin beta-1 (Homo sapiens) + Integrin alpha-4 (Homo sapiens) (P05556 whole entry, looked up): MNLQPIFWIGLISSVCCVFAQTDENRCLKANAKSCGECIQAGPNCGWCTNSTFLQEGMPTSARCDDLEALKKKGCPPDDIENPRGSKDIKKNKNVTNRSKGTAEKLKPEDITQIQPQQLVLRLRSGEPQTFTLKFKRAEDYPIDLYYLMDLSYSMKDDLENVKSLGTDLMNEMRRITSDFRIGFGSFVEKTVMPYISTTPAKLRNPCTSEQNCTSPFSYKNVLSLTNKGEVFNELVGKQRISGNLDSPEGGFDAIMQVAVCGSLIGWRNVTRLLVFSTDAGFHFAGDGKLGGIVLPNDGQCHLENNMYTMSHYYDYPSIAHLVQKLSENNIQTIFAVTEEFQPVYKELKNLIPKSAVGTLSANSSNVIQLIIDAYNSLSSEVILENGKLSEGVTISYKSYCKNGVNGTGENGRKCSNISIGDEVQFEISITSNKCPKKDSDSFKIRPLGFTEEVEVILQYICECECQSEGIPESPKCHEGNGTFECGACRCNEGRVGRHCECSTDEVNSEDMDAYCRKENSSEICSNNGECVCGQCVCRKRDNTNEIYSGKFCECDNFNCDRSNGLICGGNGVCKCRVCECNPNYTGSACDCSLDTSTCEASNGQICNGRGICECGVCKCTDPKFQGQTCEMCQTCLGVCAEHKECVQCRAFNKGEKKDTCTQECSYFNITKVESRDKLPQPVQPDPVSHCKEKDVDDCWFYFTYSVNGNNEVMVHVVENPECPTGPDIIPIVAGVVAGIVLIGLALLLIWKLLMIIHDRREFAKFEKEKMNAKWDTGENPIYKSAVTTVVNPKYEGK
Chain of Integrin beta-1 (Homo sapiens) + Integrin alpha-4 (Homo sapiens) (P13612 whole entry, looked up): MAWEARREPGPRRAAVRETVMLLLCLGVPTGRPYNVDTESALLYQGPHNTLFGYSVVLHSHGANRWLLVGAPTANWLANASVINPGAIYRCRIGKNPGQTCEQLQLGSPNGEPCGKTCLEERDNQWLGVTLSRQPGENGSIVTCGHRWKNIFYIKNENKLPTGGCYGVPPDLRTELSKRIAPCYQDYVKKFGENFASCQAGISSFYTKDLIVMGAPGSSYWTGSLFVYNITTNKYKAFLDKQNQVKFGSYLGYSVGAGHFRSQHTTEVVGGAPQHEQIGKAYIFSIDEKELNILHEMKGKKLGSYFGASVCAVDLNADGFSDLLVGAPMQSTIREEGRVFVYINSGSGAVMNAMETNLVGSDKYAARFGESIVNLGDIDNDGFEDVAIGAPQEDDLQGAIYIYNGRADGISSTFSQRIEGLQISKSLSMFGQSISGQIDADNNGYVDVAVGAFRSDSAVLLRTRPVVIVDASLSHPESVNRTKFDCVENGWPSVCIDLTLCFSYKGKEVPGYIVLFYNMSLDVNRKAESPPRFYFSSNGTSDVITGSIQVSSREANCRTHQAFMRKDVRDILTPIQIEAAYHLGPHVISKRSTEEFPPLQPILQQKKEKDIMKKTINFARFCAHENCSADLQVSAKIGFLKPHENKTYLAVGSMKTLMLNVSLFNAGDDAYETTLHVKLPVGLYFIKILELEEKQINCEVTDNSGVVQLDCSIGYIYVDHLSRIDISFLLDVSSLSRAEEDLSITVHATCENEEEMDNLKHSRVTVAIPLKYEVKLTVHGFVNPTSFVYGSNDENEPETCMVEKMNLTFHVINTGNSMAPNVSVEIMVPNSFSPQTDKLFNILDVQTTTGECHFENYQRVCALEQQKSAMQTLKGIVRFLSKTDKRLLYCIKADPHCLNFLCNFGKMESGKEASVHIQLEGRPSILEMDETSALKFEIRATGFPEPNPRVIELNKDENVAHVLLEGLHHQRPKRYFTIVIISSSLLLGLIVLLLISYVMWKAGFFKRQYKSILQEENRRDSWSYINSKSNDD

[3] = superoxide lowering in aged yeast cells, pilot screen, validation compound set (AID 2706;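 active = superoxide response below 65% of plate, a cut near 3 SD across the whole screen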;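 also: yeast exposed to compound for one week at 30 degrees C before staining; 100% = mean of all compound wells on the same plate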); conditions: S. cerevisiae aging, superoxide DHE fluorescence; at 10 µM, stronger effect = lower value
[4] = target: Beta-adrenergic receptor kinase 1 (Homo sapiens) (UniProt P25098); test: GRK2 binders displacing RNA aptamer, biochemical, validation, human GRK2, bead flow cytometry (AID 488806;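 active = aptamer binding inhibition above 30%, about 3 SD of noise from non-fluorescent compounds; inactive = inhibition at or below 30%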); conditions: bead-bound GRK2, FAM-aptamer displacement, at 10 µM, stronger effect = higher value
Chain of Beta-adrenergic receptor kinase 1 (Homo sapiens) (P25098 whole entry, looked up): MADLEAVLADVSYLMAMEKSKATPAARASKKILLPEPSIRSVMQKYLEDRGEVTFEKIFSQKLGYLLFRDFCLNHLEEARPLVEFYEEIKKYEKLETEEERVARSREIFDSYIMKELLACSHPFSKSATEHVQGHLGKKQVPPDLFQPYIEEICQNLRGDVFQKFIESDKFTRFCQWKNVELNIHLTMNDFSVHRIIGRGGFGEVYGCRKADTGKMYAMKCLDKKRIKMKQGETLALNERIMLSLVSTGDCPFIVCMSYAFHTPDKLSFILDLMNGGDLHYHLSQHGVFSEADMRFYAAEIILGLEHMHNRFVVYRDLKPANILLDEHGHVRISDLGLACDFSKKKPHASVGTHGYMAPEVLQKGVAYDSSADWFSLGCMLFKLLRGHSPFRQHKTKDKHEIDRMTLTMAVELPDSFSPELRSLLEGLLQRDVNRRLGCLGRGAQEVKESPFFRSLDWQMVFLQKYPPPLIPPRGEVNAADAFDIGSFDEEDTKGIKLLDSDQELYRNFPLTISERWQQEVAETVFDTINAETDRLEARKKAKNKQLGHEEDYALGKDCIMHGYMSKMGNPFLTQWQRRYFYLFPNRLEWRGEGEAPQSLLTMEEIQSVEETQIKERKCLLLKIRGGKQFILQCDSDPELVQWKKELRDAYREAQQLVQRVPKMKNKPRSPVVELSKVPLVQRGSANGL

[5] = target: Beta-2 adrenergic receptor (Homo sapiens) (UniProt P07550); test: beta2AR agonists driving receptor internalization, pilot screen, cell-based, FAP fluorogen, flow cytometry, validation set (AID 504459;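 active = percent response above 42, roughly 3 SD of non-fluorescent test compounds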;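 also: agonist-driven loss of surface beta2AR via internalization measured by FAP dye flow cytometry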); conditions: Am2.2-beta2AR cells, FAP surface receptor flow cytometry; at 10 µM; stronger effect = higher value
Chain of Beta-2 adrenergic receptor (Homo sapiens) (P07550 whole entry, looked up): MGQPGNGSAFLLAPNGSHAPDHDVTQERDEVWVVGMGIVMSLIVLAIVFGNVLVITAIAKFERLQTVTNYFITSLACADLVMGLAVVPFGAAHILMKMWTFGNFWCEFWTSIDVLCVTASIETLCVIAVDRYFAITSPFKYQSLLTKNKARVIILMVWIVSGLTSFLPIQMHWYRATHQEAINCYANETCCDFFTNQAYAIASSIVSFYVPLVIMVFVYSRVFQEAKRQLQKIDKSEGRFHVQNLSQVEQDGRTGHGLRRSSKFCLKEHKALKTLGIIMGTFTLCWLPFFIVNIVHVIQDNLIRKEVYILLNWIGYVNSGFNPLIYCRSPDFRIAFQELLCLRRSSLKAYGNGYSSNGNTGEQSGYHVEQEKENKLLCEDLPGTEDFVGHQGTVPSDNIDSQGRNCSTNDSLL

[6] = target: AP-2 complex subunit beta (Homo sapiens) (UniProt P63010); test: inhibitors of arrestin peptide binding to AP2, pilot screen, biochemical, validation set, GST-AP2 beads, flow cytometry (AID 504541;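 active = inhibition above 54%, about 3 SD of non-fluorescent compounds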;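 also: AP2 carries R879A mutation and is captured from E. coli lysate; bead-bound FITC arrestin peptide fluorescence measuring arrestin peptide binding to AP2; 0% = DMSO wells and 100% = excess unlabeled arrestin peptide control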); conditions: FITC arrestin peptide, at 10 µM, stronger effect = higher value, AP2 beta2 appendage fragment, R879A mutant
Chain of AP-2 complex subunit beta (Homo sapiens) (P63010 whole entry, looked up, the tested form may be a part, one chain of several): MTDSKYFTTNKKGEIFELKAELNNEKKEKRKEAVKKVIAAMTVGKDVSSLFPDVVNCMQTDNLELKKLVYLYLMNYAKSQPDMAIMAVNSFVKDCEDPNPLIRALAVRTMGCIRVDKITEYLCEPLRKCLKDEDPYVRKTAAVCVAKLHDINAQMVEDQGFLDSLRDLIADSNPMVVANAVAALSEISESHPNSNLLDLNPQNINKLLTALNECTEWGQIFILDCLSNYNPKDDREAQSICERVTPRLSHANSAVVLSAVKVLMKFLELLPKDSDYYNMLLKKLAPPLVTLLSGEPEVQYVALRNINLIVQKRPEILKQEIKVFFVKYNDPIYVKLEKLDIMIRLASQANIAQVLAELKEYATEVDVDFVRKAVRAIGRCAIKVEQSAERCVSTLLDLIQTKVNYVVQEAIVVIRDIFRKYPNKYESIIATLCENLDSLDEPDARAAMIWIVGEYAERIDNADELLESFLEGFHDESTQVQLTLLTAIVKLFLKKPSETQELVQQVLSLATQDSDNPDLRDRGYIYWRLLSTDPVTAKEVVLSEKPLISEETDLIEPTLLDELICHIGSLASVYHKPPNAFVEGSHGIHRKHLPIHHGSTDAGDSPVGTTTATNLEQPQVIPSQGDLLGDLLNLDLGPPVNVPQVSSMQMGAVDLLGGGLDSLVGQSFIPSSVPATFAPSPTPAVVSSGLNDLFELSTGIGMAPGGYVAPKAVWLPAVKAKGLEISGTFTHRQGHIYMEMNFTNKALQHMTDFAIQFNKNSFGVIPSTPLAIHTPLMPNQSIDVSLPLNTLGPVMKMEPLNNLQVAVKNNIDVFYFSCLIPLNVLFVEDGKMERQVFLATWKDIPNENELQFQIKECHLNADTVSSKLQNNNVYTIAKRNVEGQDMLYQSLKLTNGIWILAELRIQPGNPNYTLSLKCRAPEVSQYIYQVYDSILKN

[7] = yeast V-ATPase proton transport modulators, S. cerevisiae, pHLuorin, HTS validation (AID 504600);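 also: plate controls were DMSO for no effect and reference compound for full effect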; conditions: S. cerevisiae pHLuorin cytosolic pH, at 10 µM, stronger effect = higher value
[8] = test system: anti-desmoglein-3 scFv antibody binding to human DSG3; test: inhibitors of anti-DSG3 scFv binding to DSG3, pilot screen, biochemical, validation compound set, bead-based, flow cytometry (AID 588368;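 active = binding below the plate cutoff, the plate median minus 3 SD, with a reading above zero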;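 also: signal is the median channel fluorescence of bead-bound GFP antibody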); conditions: Protein G beads, DSG3-Fc, scFv-GFP binding, at 10 µM, stronger effect = lower value
[9] = inhibitors of fungal efflux pumps CDR1, CDR2, MDR1, pilot screen, validation compound set, multiplex, phenotypic (AID 588506;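 active = efflux inhibition above 0.42, the validation set average plus 4 SD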;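 also: Nile Red retained in cells so higher fluorescence means more efflux inhibition; 0 = negative control wells and 1 = enniatin B 25 µM full block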); conditions: S. cerevisiae pump-expressing triplex, Nile Red efflux flow cytometry; at 10 µM; stronger effect = higher value; the pumps come from Candida albicans
[10] = target: ATP-binding cassette sub-family B member 6 (Homo sapiens) (UniProt Q9NP58); test: ABCB6 transporter inhibitors, pilot screen, K562-ABCB6 cells, flow cytometry, validation set (AID 588550;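 active = inhibition above the screen-wide mean plus 3 SD, about 51%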;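 also: 0% = DMSO wells and 100% = benzethonium chloride 70 µM positive control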); conditions: K562-ABCB6 porphyrin accumulation, 1 h, at 10 µM, stronger effect = higher value
Chain of ATP-binding cassette sub-family B member 6 (Homo sapiens) (Q9NP58 whole entry, looked up): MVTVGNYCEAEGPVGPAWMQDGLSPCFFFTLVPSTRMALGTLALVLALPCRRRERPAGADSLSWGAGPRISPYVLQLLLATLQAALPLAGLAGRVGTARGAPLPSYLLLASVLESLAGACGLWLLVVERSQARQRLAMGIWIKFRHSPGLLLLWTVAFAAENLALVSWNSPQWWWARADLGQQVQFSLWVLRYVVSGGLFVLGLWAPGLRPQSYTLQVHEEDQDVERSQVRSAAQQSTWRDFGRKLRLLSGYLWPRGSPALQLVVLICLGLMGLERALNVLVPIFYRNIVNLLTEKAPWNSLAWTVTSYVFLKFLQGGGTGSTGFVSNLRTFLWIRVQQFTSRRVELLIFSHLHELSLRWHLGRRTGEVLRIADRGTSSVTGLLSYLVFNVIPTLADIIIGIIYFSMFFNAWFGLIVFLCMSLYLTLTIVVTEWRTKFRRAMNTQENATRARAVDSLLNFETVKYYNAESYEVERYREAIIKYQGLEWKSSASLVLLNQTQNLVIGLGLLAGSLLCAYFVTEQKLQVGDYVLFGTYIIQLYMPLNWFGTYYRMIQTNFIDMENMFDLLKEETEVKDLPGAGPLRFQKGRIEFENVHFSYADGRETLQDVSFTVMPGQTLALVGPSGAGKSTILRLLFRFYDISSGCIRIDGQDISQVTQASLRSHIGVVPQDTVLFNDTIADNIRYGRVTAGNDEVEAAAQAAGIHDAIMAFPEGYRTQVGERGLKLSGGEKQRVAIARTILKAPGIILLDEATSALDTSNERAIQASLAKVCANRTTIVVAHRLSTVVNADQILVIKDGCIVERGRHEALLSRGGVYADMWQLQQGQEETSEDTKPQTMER

[11] = promoters of myeloid differentiation in arrested cells, primary screen, cell-based, GFP/MAC1 double positive, flow cytometry, validation set (AID 588685;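 active = differentiation response of at least 50%, scaled between solvent and reference control, from cells with both markers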;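 also: compound exposure lasts four days before antibody staining and flow analysis; 0% = DMSO wells and 100% = 5 µM fulvestrant positive control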); conditions: ER-HoxA9 marrow cells, stronger effect = higher value, normalized: vehicle 0, fulvestrant 100

Structure (SMILES) | double positive events [1] [%] | vesicle binding response [1] | inhibition [2] | superoxide response (% of plate) [3] | aptamer binding inhibition [4] | response [5] | inhibition [6] | response [7] | binding (% of control) [8] | efflux inhibition (fraction of control) [9] | inhibition [10] | differentiation response [11]
O=c1[nH]c(Cc2ccccc2)nc2c1oc1ccccc12 | 58.4 | 200% (inactive) | -7.25% (inactive) | 94% (inactive) | 12% (inactive) | 0.02% (inactive) | -7.86% (inactive) | -2.08% (inactive) | 97% (inactive) | -0.17 (inactive) | 4% (inactive) | -4% (inactive)
COc1ccc(C(=O)C2CCCCC2=O)cc1 (stereo unspecified) | 67.8 | 193% (inactive) | 9.1% (inactive) | 100% (inactive) | 0% (inactive) | 15.9% (inactive) | 2.47% (inactive) | -6% (inactive) | 101% (inactive) | 0.04 (inactive) | 16% (inactive) | -7.94% (inactive)
Cc1ccc2c(CN3CCN(Cc4ccc5c(c4)OCO5)CC3)cc(=O)oc2c1C | 58.4 | 88.4% (inactive) | -7.79% (inactive) | 87.4% (inactive) | -2% (inactive) | -2.16% (inactive) | 4.85% (inactive) | -2.29% (inactive) | 106% (inactive) | -0.28 (inactive) | -11% (inactive) | -6.03% (inactive)
COc1cccc(N2CC34C=CC(O3)C(C(=O)O)C4C2=O)c1 (stereo unspecified) | 60.2 | 168% (inactive) | -19.5% (inactive) | 97.6% (inactive) | 0% (inactive) | -21.5% (inactive) | 28.1% (inactive) | -2.62% (inactive) | 102% (inactive) | 0.08 (inactive) | 3% (inactive) | 44% (inactive)
COc1ccc2cc[nH]c2c1 | 67.5 | 407% (inactive) | -5.38% (inactive) | 104% (inactive) | 2% (inactive) | -20.2% (inactive) | -3.08% (inactive) | 0.61% (inactive) | 103% (inactive) | 0 (inactive) | 5% (inactive) | -10.9% (inactive)
CC(C)COc1ccc(Cc2cnc(N)nc2N)cc1 | 63.9 | 226% (inactive) | 3.67% (inactive) | 97.9% (inactive) | 0% (inactive) | 5.88% (inactive) | 59.5% (active) | -3.28% (inactive) | 95.5% (inactive) | 0.05 (inactive) | 0% (inactive) | 76% (active)
CC[N+](C)(C)Cc1ccccc1Br | 63.8 | 185% (inactive) | 8.25% (inactive) | 96.2% (inactive) | 4% (inactive) | -19.8% (inactive) | -11.2% (inactive) | -30.5% (inactive) | 102% (inactive) | 0 (inactive) | 2% (inactive) | -11.9% (inactive)
CCOC(=O)C1C(=O)CC(C)(O)C(C(=O)OCC)C1/C=C/c1ccccc1 (stereo unspecified) | 61.6 | 115% (inactive) | 2.93% (inactive) | 96.1% (inactive) | 2% (inactive) | 4.95% (inactive) | 1.5% (inactive) | -0.5% (inactive) | 102% (inactive) | -0.07 (inactive) | -11% (inactive) | -10.4% (inactive)
CC(=O)C1=C(NC(=O)c2ccc(C(F)(F)F)cc2)C[C@@H]2[C@H]1C2(C)C | 60 | 129% (inactive) | -3.77% (inactive) | 99% (inactive) | 3% (inactive) | 0.35% (inactive) | 6.52% (inactive) | -6.14% (inactive) | 101% (inactive) | 0.28 (inactive) | -1% (inactive) | -17.7% (inactive)
O=C1Nc2ccc3sc4ccccc4c3c2C1=O | 62 | 162% (inactive) | 9.63% (inactive) | 111% (inactive) | 1% (inactive) | 3.08% (inactive) | -0.66% (inactive) | -7.6% (inactive) | 102% (inactive) | -0.19 (inactive) | -15% (inactive) | -0.18% (inactive)
COc1ccc(CCCC(=O)O)c(C)c1 | 63.8 | 282% (inactive) | -9.06% (inactive) | 92.3% (inactive) | -1% (inactive) | 1.17% (inactive) | 5.62% (inactive) | -1.31% (inactive) | 111% (inactive) | -0.2 (inactive) | 17% (inactive) | 0% (inactive)
CC1/C(=C\c2ccc(Cl)cc2)C(=O)C2CC1C2(C)C (stereo unspecified) | 60.1 | 168% (inactive) | -3.16% (inactive) | 94.9% (inactive) | 2% (inactive) | -15.2% (inactive) | -1.54% (inactive) | 0.95% (inactive) | 99.9% (inactive) | 0.05 (inactive) | 9% (inactive) | -5.6% (inactive)
O=C(/C=C/c1ccc2c(c1)OCO2)c1ccccn1 | 60.4 | 181% (inactive) | 4.84% (inactive) | 89.8% (inactive) | 1% (inactive) | -23.4% (inactive) | -13% (inactive) | -4.66% (inactive) | 102% (inactive) | 0 (inactive) | -8% (inactive) | -5.97% (inactive)
